Glyco luc inh = increase of ERlucT glycosylation luciferase signal, primary screen, N-linked glycosylation inhibitor project, D54 ERlucT cells, luminescence, set 2; D54 ERlucT glycosylation luciferase reporter, 24 h; percent of 100 nM tunicamycin response; reporter increase, % at 12.5 µM; 0.23% of 360,000 active; AID 588692, 2011;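 active means mean luciferase reporter signal, scaled so untreated is 0 and the glycosylation-blocking control 100, at or above a set limit in every replicate; inconclusive means mean reaches the limit but not every replicate does; inactive means mean below the limit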;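 further: luciferase carries N-glycosylation sites so blocking glycosylation raises the light; 0% = median of neutral control wells and 100% = median of 100 nM tunicamycin wells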
Wnt bcat act = Wnt/beta-catenin pathway activators, primary screen, cell-based, plate reader, single point. AID 743398, 2014. 1.2% of 300,000 active. Wnt/beta-catenin reporter cell assay, activator. activation, % at 9.35 µM; in the data active means activation above about 30%, passing the limit was not always enough; inconclusive means no clear call, values can overlap the other calls;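 further: 0% = neutral control wells and 100% = positive control wells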
MITF TRPM1 HTS = activators of MITF-driven TRPM1 promoter reporter, primary screen, cell-based, SK-MEL-5, luciferase, single point | activation, % at 12.5 µM | SK-MEL-5 TRPM1-promoter luciferase, 24 h; % of positive control, neutral wells = 0 | 0.75% of 300,000 active | AID 588334, 2011;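 active means mean activation of at least 80% with every replicate also reaching 80%; inconclusive means mean reaches 80% but some replicate falls short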;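 further: 0% = neutral control wells and 100% = parthenolide positive control wells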
Vif imaging = HIV Vif self-association inhibitors, primary screen, imaging, HEK293T, single point; HEK293T cells, Vif self-association by quenched fluorescence, 24 h; inhibition, % at 7.49 µM; 0.35% of 340,000 active; AID 602346, 2012; in the data active means inhibition above about 50%, passing the limit was not always enough; inconclusive means no clear call, values can overlap the other calls; inactive means below about 31%
esBAF inh = Bmi1 luciferase reporter increase in mESCs, primary screen, esBAF inhibitor project, mouse ES cells, Bmi1 luciferase knock-in, single point; 24 h; 100% = twice the neutral-well signal; reporter increase, % at 12.5 µM; 2% of 350,000 active; in the data active means activation above about 40%; inconclusive means no clear call, values can overlap the other calls;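 further: 0% = median of the plate's neutral control wells and 100% = double that signal; a rise in the Bmi1 reporter signal indicates esBAF inhibition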
PvdQ inh = P. aeruginosa PvdQ acylase inhibitors, primary screen, biochemical, fluorescence, plate reader and imaging, single point | PvdQ acylase [Pseudomonas aeruginosa LESB58] | purified PvdQ acylase | inhibition, % at 10 µM | 0.063% of 340,000 active | AID 488965, 2010; in the data active means inhibition above about 30%, passing the limit was not always enough; inconclusive means no clear call, values can overlap the other calls;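 further: 0% = vehicle neutral wells and 100% = reference inhibitor wells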
Numbers without * were called inactive. In the library only some 2.9% were active in any assay of this set; here they are far more common.

CCCNC(=O)Nc1ccc2c(c1)OC[C@@H](C)N(Cc1ccncc1)C[C@H](C)[C@@H](OC)CN(C)C2=O was read as esBAF inh -3.0.
C[C@@H]1CCCCO[C@H](CN(C)S(=O)(=O)c2ccc(Cl)cc2)[C@H](C)CN([C@H](C)CO)C(=O)c2cc(NC(=O)Cc3ccccc3)ccc2O1 was read as esBAF inh 1.5.
For CSc1ccccc1NC(=O)c1cc2ncc(Br)cn2n1 the results were Glyco luc inh 0.0, Wnt bcat act 34.7*, MITF TRPM1 HTS 72.8, Vif imaging -0.7, esBAF inh 54.8* and PvdQ inh -15.9.
Screening COC(=O)c1ccccc1NC(=O)C/C(C)=N/NC(=O)Cc1ccc(Cl)cc1 returned Glyco luc inh 1.1, Wnt bcat act 0.7, MITF TRPM1 HTS -2.3, Vif imaging 8.0, esBAF inh 3.5 and PvdQ inh -6.7.
`N/C(=N\OC(=O)c1ccncc1)c1cccc([N+](=O)[O-])c1` gave Glyco luc inh 3.6, Wnt bcat act 13.7, Vif imaging -3.0, esBAF inh 54.4* and PvdQ inh -12.7.
CCCNC(=O)[C@H]1[C@H](CO)[C@H]2Cn3c(ccc(/C=C/c4ccccc4)c3=O)[C@@H]1N2C(C)=O was read as esBAF inh -0.2.
`O=C(Nc1ccc2c(c1)C(=O)OC2)c1ccc(Cl)cc1Cl` gave Glyco luc inh 0.1, Wnt bcat act 10.6, MITF TRPM1 HTS 74.9, Vif imaging 2.7, esBAF inh 52.8* and PvdQ inh -14.0.
Screening CCOc1ccc(Nc2c3ccccc3nc3ccccc23)cc1 returned Glyco luc inh 63.9*, Wnt bcat act 2.2, MITF TRPM1 HTS -14.3, Vif imaging -6.6, esBAF inh -15.0 and PvdQ inh 4.1.
CC(C)(C)c1ccc(OCc2ccc(C(=O)NCc3cccnc3)o2)cc1 was read as Glyco luc inh -1.2, Wnt bcat act 51.3*, MITF TRPM1 HTS 59.3, Vif imaging -8.8, esBAF inh inconclusive and PvdQ inh -13.1.
NC(=O)C1CCN(c2nc(-c3ccccc3Br)cs2)CC1 was read as Wnt bcat act 38.4*.
For Cc1cc(C)c(OCC(=O)Nc2ccc3c(c2)OCO3)cc1C the results were Glyco luc inh -2.2, Vif imaging 67.5*, esBAF inh 33.4 and PvdQ inh -2.0.
CC(C)CCn1cnc2c(NCc3ccccc3)ncnc21 was read as Glyco luc inh -1.8, MITF TRPM1 HTS 45.5, Vif imaging -1.1, esBAF inh 46.2* and PvdQ inh -13.8.
Screening COc1ccc(S(=O)(=O)N2CC[C@H]3[C@H](CO)Nc4ccc(Br)cc4[C@H]32)cc1 returned esBAF inh -3.8.
C=CCSc1nnc(-c2sc(-c3ccccc3)nc2C)n1C was read as Glyco luc inh 2.2, Wnt bcat act 33.1*, Vif imaging 0.4 and PvdQ inh -18.2.
For Cc1cccc(/C(N)=N/OC(=O)c2ccncc2)c1 the results were Glyco luc inh -7.7, Wnt bcat act 34.3*, MITF TRPM1 HTS 69.2, Vif imaging 3.8, esBAF inh 11.5 and PvdQ inh -10.8.
Screening CCN(CC)S(=O)(=O)c1cccc(C(=O)N/N=C(\C)c2cccs2)c1 returned Glyco luc inh 0.6, Wnt bcat act -0.9, MITF TRPM1 HTS 100.6*, Vif imaging -14.0, esBAF inh inconclusive and PvdQ inh -3.4.
Screening CC(=NNC(=O)c1ccncc1)c1ccccc1O returned Glyco luc inh -3.9, Wnt bcat act -3.5, MITF TRPM1 HTS -33.0, Vif imaging -1.7 and PvdQ inh -10.9.
C[C@@H]1CN([C@@H](C)CO)C(=O)Cc2cc(NS(C)(=O)=O)ccc2O[C@@H]1CN(C)S(=O)(=O)c1ccccc1 was read as esBAF inh -0.5.
For COc1cccc(C(=O)Nc2nc(C)cs2)c1 the results were Glyco luc inh -5.2, Wnt bcat act 44.3*, MITF TRPM1 HTS 38.2, esBAF inh 0.2 and PvdQ inh -10.9.
`CCOc1ccc(NC(=O)Nc2cccc(C)n2)cc1` gave Glyco luc inh 0.1, Wnt bcat act 2.6, MITF TRPM1 HTS 72.9, Vif imaging -4.2, esBAF inh 56.8* and PvdQ inh -4.0.
`O=C(Nc1ccccc1)OCC1CCCN2CCCCC12` (stereo not drawn) gave Glyco luc inh -0.7, Wnt bcat act -2.4, MITF TRPM1 HTS -3.3, Vif imaging -3.1, esBAF inh 7.6 and PvdQ inh -11.0.
`COCCC1CCCCN1C(=O)c1cc(COc2cccc(C(C)=O)c2)on1` (stereo not drawn) gave Glyco luc inh -0.9, Wnt bcat act 14.3, MITF TRPM1 HTS 27.1, Vif imaging -0.4, esBAF inh 64.7* and PvdQ inh 5.2.
Screening CC1CCC(NC(=O)c2cccn2C)CC1 (stereo not drawn) returned Glyco luc inh -13.5, Wnt bcat act 42.1*, MITF TRPM1 HTS 76.6, Vif imaging 0.2, esBAF inh 7.6 and PvdQ inh -20.6.
`CC1CCN(C(=O)Nc2ccc3nsnc3c2)CC1` gave Glyco luc inh 1.5, MITF TRPM1 HTS 100.1*, Vif imaging -4.3, esBAF inh inconclusive and PvdQ inh -4.1.
CCOc1ccc(-c2nnc(N)s2)cc1 was read as Glyco luc inh 1.6, MITF TRPM1 HTS 56.6, Vif imaging -6.3, esBAF inh 60.4* and PvdQ inh -14.9.
Screening CCc1ccc2nc(NC(=O)C3CCN(c4ncnc5sc(C)c(C)c45)CC3)sc2c1 returned Glyco luc inh -5.2, Wnt bcat act 21.5, MITF TRPM1 HTS 20.3, Vif imaging 6.2, esBAF inh 59.5* and PvdQ inh -17.3.
Screening O=C(C[C@H]1CC[C@@H](NC(=O)Cc2ccccn2)[C@@H](CO)O1)NCCc1ccccc1 returned esBAF inh 0.0.
Cc1noc(C)c1NC(=O)Nc1ccc2c(c1)C(=O)N([C@@H](C)CO)C[C@H](C)[C@H](CN(C)Cc1ccncc1)OCCCC[C@@H](C)O2 was read as esBAF inh -3.0.
For CN1C(=O)c2cc(NC(=O)Nc3ccccc3F)ccc2OC[C@@H]2O[C@H](CC(=O)NCc3ccc(-c4ccccc4)cc3)CC[C@H]21 the results were esBAF inh 0.7.
CCOC(=O)c1ccc(-c2ccc(/C=N/NC(=O)CN(c3cccc(C)c3)S(C)(=O)=O)o2)cc1 was read as Glyco luc inh 28.2*, MITF TRPM1 HTS -0.1, Vif imaging 5.3 and PvdQ inh -16.6.

Screens from PubChem.
